Test results published in ChEMBL document CHEMBL1157539, “Thousands of chemical starting points for antimalarial lead identification” (Nature, 2010).

tested on: Plasmodium falciparum; assay: GSK_TCMDC: Inhibition of Plasmodium falciparum 3D7 in whole red blood cells, using parasite LDH activity as an index of growth. Test compounds present at 2uM; assay type: functional

Q: Which Inhibition does the source give for Cl.Nc1cc(C(F)(F)F)ccc1Cl here?
A: Its Inhibition is 97%.

Q: O=C(Nc1ccc2c(c1)CCN(C1CCC1)CC2)c1cn(-c2ccccc2)nc1-c1ccccc1.O=C(O)C(F)(F)F was tested. Which Inhibition did it give?
A: Its Inhibition is 100%.

Q: How did the Inhibition turn out when Cc1cc(N[C@@H](Cc2ccccc2)C(=O)NC2CCCC2)nc(NCCc2ccc(F)cc2)n1.O=C(O)C(F)(F)F was run?
A: Its Inhibition is 100%.

Q: NS(=O)(=O)c1ccccc1Nc1nc(Nc2ccc(N3CCOCC3)cc2)nc2c1CCC2.O=CO was tested. Which Inhibition did it give?
A: The Inhibition was 96%.

Q: How did the Inhibition turn out when CCC(COCc1ccc(Cl)cc1)N(C)CCN(C)C(CC)COCc1ccc(Cl)cc1.Cl (stereo unspecified) was run?
A: Its Inhibition is 95%.

Q: For CCNc1cc(C(=O)N[C@@H](Cc2ccccc2)[C@H](O)CN[C@@H]2CCc3ccccc32)cc(N2CCCC2=O)c1, which Inhibition is on record?
A: Its Inhibition is 92%.

Q: With CCCCc1cc(NCc2ccncc2)nc(Nc2ccc(C)cc2)n1 as the compound, how does the Inhibition read?
A: The Inhibition was 100%.

Q: Which Inhibition does the source give for COc1ccc2nccc(NC(=O)C3CCC(NCc4ccc5c(c4)NC(=O)CS5)CC3)c2c1 (stereo unspecified) here?
A: Its Inhibition is 94%.

Q: COc1ccc2c(=O)c3ccc(OC)cc3[nH]c2c1 was tested. Which Inhibition did it give?
A: The Inhibition was 93%.

Q: Cc1nc2ccccc2c(=O)n1NCc1ccc(Cl)c(Cl)c1 was tested. Which Inhibition did it give?
A: Its Inhibition is 96%.

Q: Which Inhibition does the source give for Cc1cc(F)ccc1N(c1nc(-c2cc(Cl)ccc2Cl)cs1)C1CCNC1.O=C(O)C(F)(F)F (stereo unspecified) here?
A: The Inhibition was 99%.

Q: How did the Inhibition turn out when COc1cc(F)c2ncc(Cl)c(C(O)CN3CCC(NC(=O)c4ccc5c(c4)NC(=O)CS5)CC3)c2c1.Cl (stereo unspecified) was run?
A: Its Inhibition is 98%.

Q: Which Inhibition does the source give for COc1cc(NC(=O)c2cc3c(C)nn(-c4cccc(C(F)(F)F)c4)c3s2)cc(OC)c1OC here?
A: The Inhibition was 100%.

Q: How did the Inhibition turn out when COC1(C)Oc2ccc3cccc([N+](=O)[O-])c3c2C1=O (stereo unspecified) was run?
A: Its Inhibition is 98%.

Q: Which Inhibition does the source give for CCCC(C)NC(=O)[C@H](CC1CCCCC1)NC(=O)c1ccc(O)c(-c2cccc(C(F)(F)F)c2)c1 (stereo partly specified) here?
A: The Inhibition was 100%.

Q: With COc1ccccc1-c1[nH]c2ccccc2c1CN1CCC(c2c(C)cccc2C)CC1 as the compound, how does the Inhibition read?
A: Its Inhibition is 96%.

Q: Which Inhibition does the source give for CC(C)NC(=N)NN=Cc1ccc(Cl)c(Cl)c1 here?
A: The Inhibition was 100%.

Q: How did the Inhibition turn out when C=C(F)c1sc(CNCCCNc2nc3ccccc3[nH]2)c(C)c1Br was run?
A: The Inhibition was 100%.

Q: With CC(C)CC(C)NC(=O)C1Cc2c([nH]c3ccc(F)cc23)C2(CCN(Cc3ccccc3)CC2)N1 (stereo unspecified) as the compound, how does the Inhibition read?
A: The Inhibition was 97%.

Q: With Cl.Oc1ccc2c(CNCCc3ccccc3)c(O)ccc2c1CNCCc1ccccc1 as the compound, how does the Inhibition read?
A: The Inhibition was 99%.

Q: With O=C(CSc1ccccn1)Nc1c(F)cccc1F as the compound, how does the Inhibition read?
A: The Inhibition was 88%.

Q: O=C(O)C(F)(F)F.Oc1ccc(CCNc2nc(NCCCOc3cccc(CN4CCCCC4)c3Cl)nc(N3CCNCC3)n2)cc1 was tested. Which Inhibition did it give?
A: The Inhibition was 100%.

Q: Which Inhibition does the source give for CC(c1cccc(Nc2nccc(-c3c(-c4cccc(NC(=O)c5c(F)cccc5F)c4)nn4ncccc34)n2)c1)S(C)(=O)=O (stereo unspecified) here?
A: Its Inhibition is 98%.

Q: For COc1ccccc1-c1sccc1C(=O)NC1(c2cc(Cl)cc(Cl)c2)CCCC1, which Inhibition is on record?
A: Its Inhibition is 88%.

Q: With c1cn(-c2ccc(CNc3nccc(Nc4ccc(OCCN5CCOCC5)cc4)n3)cc2)cn1 as the compound, how does the Inhibition read?
A: Its Inhibition is 100%.

Q: How did the Inhibition turn out when NC1CCN(c2nc(NCCCc3ccc(O)cc3)nc(NCc3cccc4ccccc34)n2)CC1.O=C(O)C(F)(F)F was run?
A: The Inhibition was 100%.

tested on: Plasmodium falciparum; assay: GSK_TCMDC: Inhibition of Plasmodium falciparum Dd2 in whole red blood cells, using parasite LDH activity as an index of growth. Test compounds present at 2uM; assay type: functional

Q: Which Inhibition does the source give for CCNc1cc(C(=O)N[C@@H](Cc2ccoc2)[C@H](O)CNC(C)CCCC(C)C)cc(N2CCCCS2(=O)=O)c1.Cl (stereo partly specified) here?
A: The Inhibition was 68%.

Q: For O=C(Nc1ccc(Cl)cc1)Nc1ccc(OCC(O)CN2CCCCC2)cc1 (stereo unspecified), which Inhibition is on record?
A: Its Inhibition is 13%.

Q: Which Inhibition does the source give for CN(C)c1ccc(CN2CCC(NC(=O)c3ccc(-c4ccccc4F)s3)CC2)cc1.O=C(O)C(F)(F)F here?
A: Its Inhibition is 27%.

Q: O=C(O)C(F)(F)F.OCC1CCN(Cc2ccc(-c3ccc(-c4nc5cc(F)ccc5[nH]4)cc3)cc2)CC1 was tested. Which Inhibition did it give?
A: Its Inhibition is 95%.

Q: CC1CN(CCCn2c3ccccc3c3ccc(C(=O)CCCN(C)C)cc32)CC(C)N1.Cl (stereo unspecified) was tested. Which Inhibition did it give?
A: Its Inhibition is 6%.

Q: How did the Inhibition turn out when CCCNCc1ccc(-c2ccc(CN(CC3CCCO3)C(=O)COc3ccccc3Cl)cc2)nc1.O=C(O)C(F)(F)F (stereo unspecified) was run?
A: The Inhibition was 11%.

Q: Cl.N=C(N)Nc1ccc(NC(=O)Nc2ccc(NC(=N)N)cc2)cc1 was tested. Which Inhibition did it give?
A: The Inhibition was 74%.

Q: COc1ccc(NC(=O)Nc2ccc(-c3ccccc3)cc2)cc1Cn1nc(Cl)c(N2CCCNCC2)cc1=O.O=C(O)C(F)(F)F was tested. Which Inhibition did it give?
A: The Inhibition was 84%.

Q: Which Inhibition does the source give for COc1ccccc1Cn1ccnc1SCC(=O)Nc1cccc(C(F)(F)F)c1 here?
A: Its Inhibition is 73%.

Q: How did the Inhibition turn out when CCCC(=O)Nc1ccc(OCCCN(Cc2ccccc2OC(F)(F)F)c2ccc(C#N)c(C(F)(F)F)c2)cc1 was run?
A: Its Inhibition is 95%.

Q: How did the Inhibition turn out when CCCC(C)C(=O)N1CCOC(COCc2cccc(C(F)(F)F)c2)(c2ccc(Cl)cc2)C1 (stereo unspecified) was run?
A: Its Inhibition is 91%.

Q: O=c1nc(C=Cc2ccc(Br)cc2)oc2ccccc12 was tested. Which Inhibition did it give?
A: The Inhibition was 66%.

Q: Which Inhibition does the source give for O=C(c1ccc2ccccc2n1)N1CCCc2cc(Br)ccc21 here?
A: The Inhibition was 74%.

Q: Which Inhibition does the source give for Cl.Oc1ccc(CCCc2cc(Oc3c(I)cc(CCc4ncc[nH]4)cc3I)ccc2O)cc1 here?
A: The Inhibition was 7%.

Q: For Cl.Nc1cc(C(F)(F)F)ccc1Cl, which Inhibition is on record?
A: Its Inhibition is 0%.

Q: How did the Inhibition turn out when O=C(Nc1ccc2c(c1)CCN(C1CCC1)CC2)c1cn(-c2ccccc2)nc1-c1ccccc1.O=C(O)C(F)(F)F was run?
A: Its Inhibition is 10%.

Q: Cc1cc(N[C@@H](Cc2ccccc2)C(=O)NC2CCCC2)nc(NCCc2ccc(F)cc2)n1.O=C(O)C(F)(F)F was tested. Which Inhibition did it give?
A: The Inhibition was 61%.

Q: Which Inhibition does the source give for NS(=O)(=O)c1ccccc1Nc1nc(Nc2ccc(N3CCOCC3)cc2)nc2c1CCC2.O=CO here?
A: The Inhibition was 99%.

Q: With CCC(COCc1ccc(Cl)cc1)N(C)CCN(C)C(CC)COCc1ccc(Cl)cc1.Cl (stereo unspecified) as the compound, how does the Inhibition read?
A: Its Inhibition is 78%.

Q: For CCNc1cc(C(=O)N[C@@H](Cc2ccccc2)[C@H](O)CN[C@@H]2CCc3ccccc32)cc(N2CCCC2=O)c1, which Inhibition is on record?
A: Its Inhibition is 93%.

Q: For CCCCc1cc(NCc2ccncc2)nc(Nc2ccc(C)cc2)n1, which Inhibition is on record?
A: Its Inhibition is 59%.

Q: With COc1ccc2nccc(NC(=O)C3CCC(NCc4ccc5c(c4)NC(=O)CS5)CC3)c2c1 (stereo unspecified) as the compound, how does the Inhibition read?
A: Its Inhibition is 19%.

Q: How did the Inhibition turn out when COc1ccc2c(=O)c3ccc(OC)cc3[nH]c2c1 was run?
A: The Inhibition was 75%.

Q: Which Inhibition does the source give for Cc1nc2ccccc2c(=O)n1NCc1ccc(Cl)c(Cl)c1 here?
A: The Inhibition was 92%.

Q: With Cc1cc(F)ccc1N(c1nc(-c2cc(Cl)ccc2Cl)cs1)C1CCNC1.O=C(O)C(F)(F)F (stereo unspecified) as the compound, how does the Inhibition read?
A: Its Inhibition is 3%.

Q: For COc1cc(F)c2ncc(Cl)c(C(O)CN3CCC(NC(=O)c4ccc5c(c4)NC(=O)CS5)CC3)c2c1.Cl (stereo unspecified), which Inhibition is on record?
A: Its Inhibition is 68%.

Q: For COc1cc(NC(=O)c2cc3c(C)nn(-c4cccc(C(F)(F)F)c4)c3s2)cc(OC)c1OC, which Inhibition is on record?
A: The Inhibition was 50%.

Q: With COC1(C)Oc2ccc3cccc([N+](=O)[O-])c3c2C1=O (stereo unspecified) as the compound, how does the Inhibition read?
A: Its Inhibition is 0%.

Q: For CCCC(C)NC(=O)[C@H](CC1CCCCC1)NC(=O)c1ccc(O)c(-c2cccc(C(F)(F)F)c2)c1 (stereo partly specified), which Inhibition is on record?
A: The Inhibition was 98%.

Q: With COc1ccccc1-c1[nH]c2ccccc2c1CN1CCC(c2c(C)cccc2C)CC1 as the compound, how does the Inhibition read?
A: Its Inhibition is 13%.

Q: CC(C)NC(=N)NN=Cc1ccc(Cl)c(Cl)c1 was tested. Which Inhibition did it give?
A: The Inhibition was 12%.

Q: C=C(F)c1sc(CNCCCNc2nc3ccccc3[nH]2)c(C)c1Br was tested. Which Inhibition did it give?
A: The Inhibition was 23%.

Q: For CC(C)CC(C)NC(=O)C1Cc2c([nH]c3ccc(F)cc23)C2(CCN(Cc3ccccc3)CC2)N1 (stereo unspecified), which Inhibition is on record?
A: The Inhibition was 49%.

Q: Which Inhibition does the source give for Cl.Oc1ccc2c(CNCCc3ccccc3)c(O)ccc2c1CNCCc1ccccc1 here?
A: Its Inhibition is 100%.

Q: How did the Inhibition turn out when O=C(CSc1ccccn1)Nc1c(F)cccc1F was run?
A: The Inhibition was 0%.

Q: For O=C(O)C(F)(F)F.Oc1ccc(CCNc2nc(NCCCOc3cccc(CN4CCCCC4)c3Cl)nc(N3CCNCC3)n2)cc1, which Inhibition is on record?
A: Its Inhibition is 22%.

Q: Which Inhibition does the source give for CC(c1cccc(Nc2nccc(-c3c(-c4cccc(NC(=O)c5c(F)cccc5F)c4)nn4ncccc34)n2)c1)S(C)(=O)=O (stereo unspecified) here?
A: The Inhibition was 98%.

Q: For COc1ccccc1-c1sccc1C(=O)NC1(c2cc(Cl)cc(Cl)c2)CCCC1, which Inhibition is on record?
A: Its Inhibition is 95%.

Q: c1cn(-c2ccc(CNc3nccc(Nc4ccc(OCCN5CCOCC5)cc4)n3)cc2)cn1 was tested. Which Inhibition did it give?
A: Its Inhibition is 3%.

Q: How did the Inhibition turn out when NC1CCN(c2nc(NCCCc3ccc(O)cc3)nc(NCc3cccc4ccccc34)n2)CC1.O=C(O)C(F)(F)F was run?
A: Its Inhibition is 2%.
